ChEMBL document CHEMBL3988442, “University of Dundee, Small-Polar-MMV Screening Library” (2021)
In all, about 48,000 compounds went through this assay and about 13,000 (27%) showed an effect of 50% or more. This is one part of the list.

What follows are compounds tested on Wolbachia pipientis (assay: Anti-Wolbachia Cell-Based Screen). Details: 5 µM.
Type: functional
Parameters: scale not given: in the data most compounds retested in dose-response had high values

Compound	Percent Effect [%]
CN1CCN(C(=O)c2cc[nH]c(=O)c2)Cc2ccccc21	113.6
O=C(CC1CCCO1)NCCc1ccccc1Br (stereo unspecified)	-5.645
CCn1cc(CN2CCCN(C(=O)CCc3ccccc3)CC2)cn1	96.36
Cc1cnn(CCC(=O)N2CCOC(c3nc(C(C)(C)C)n[nH]3)C2)c1 (stereo unspecified)	0.508
Cc1ccoc1C(=O)NCC(c1ccccc1Cl)N1CCOCC1 (stereo unspecified)	-4.275
CN(Cc1nccs1)C1CCN(c2ncccn2)CC1	-5.116
CC1CCN(CCCNS(=O)(=O)c2cc(F)cc(F)c2)CC1.Cl	-12.88
CNS(=O)(=O)CCNC(=O)c1coc(COc2ccc(F)cc2)n1	-18.85
Cc1ccccc1N1CCN(C(=O)c2cnn(C(C)C)c2)C(C)C1 (stereo unspecified)	2.986
CN1CCCC(N2CCN(c3nc4ccccn4c3C#N)CC2)C1 (stereo unspecified)	6.11
CCc1nc(NS(=O)(=O)c2cc(C)ccc2Br)no1	-0.5408
COc1ccc2[nH]nc(CN3CCC(C(=O)N4CCCCC4)CC3)c2c1	-39.46
COCCN1CCCc2sc(C(=O)NCC3CCCO3)nc21 (stereo unspecified)	104.4
COC(=O)CNC(=O)C(C(C)C)n1cnc2cc(F)c(F)cc21 (stereo unspecified)	-6.926
c1cnn([C@@H]2CN(Cc3nccs3)[C@@H]3CCCO[C@@H]32)c1	-0.08077
CNc1ccc(CC2CCCN(Cc3c[nH]cn3)C2)nn1 (stereo unspecified)	113.9
COc1cccc(COCC(=O)N2CCCC(n3ccnc3C)C2)c1 (stereo unspecified)	-4.06
O=C(NC1CCCNC1=O)c1ccc2nc(-c3ccc(F)cc3)cn2c1 (stereo unspecified)	-16.52
CC(NC(=O)NCc1ccccn1)c1ccc2c(c1)CCC(=O)N2 (stereo unspecified)	101
CCSCCC(C)N(C)C(=O)c1cc(C)no1 (stereo unspecified)	-5.306
Cn1cc(-c2cnc3n2CCC32CCN(S(=O)(=O)C3CC3)CC2)cn1.O=C(O)C(F)(F)F	2.089
Cn1c(C2CC2)nc2c1CCN(CCc1ccccn1)C2	-2.558
CCN(C(=O)CN1CCCC1Cc1ccccc1)c1ccccc1 (stereo unspecified)	22.38
CN(C)C(CNS(=O)(=O)c1cc(F)ccc1F)c1cccn1C (stereo unspecified)	10.84
CCc1noc(CN(CC(=O)N2CCCCC2)c2cccc(C)c2)n1	13.21
Cc1nc(S(=O)(=O)CCn2cccn2)n(C2CCCC2)c1C	-3.165

Compound	Percent Effect [%]
CCc1nnc2n1CCN(CC(=O)Nc1cc(C(C)(C)C)nn1C)C2	-9.721
Nc1cnc(-c2cccc3ccnn23)cn1	-6.103
Clc1cc(CN2CCCC2Cn2cncn2)c2ncccc2c1 (stereo unspecified)	9.576
Cc1ccc(CN2CC(C(=O)Nc3ccccc3)C3(CCOCC3)C2)s1.O=C(O)C(F)(F)F (stereo unspecified)	-15.56
COc1cc(CN(C)C(=O)NCc2ccccn2)ccc1SC	-14.77
Cc1cc(C)n(CC2CCCN2C(=O)CCc2cscn2)n1 (stereo unspecified)	-3.871
CCn1c(C2CCN(C(=O)c3cc(Cl)no3)CC2)nn(C)c1=O	81.76
CCCSc1nc(N)c(NC(=O)c2ccc(OC)c(OC)c2)c(=O)[nH]1	-5.573
CCCN(Cc1ccc(OC)nc1)Cc1ccccc1OC	7.541
CCN(CC)S(=O)(=O)N1CCCN(CC2CCCO2)CC1 (stereo unspecified)	96.25
CN1CCCN(C(=O)c2nc3c(o2)CN(C(=O)c2cccnc2)C3)CC1.O=C(O)C(F)(F)F.O=C(O)C(F)(F)F	-2.795
Cc1cccc(S(=O)(=O)N2C[C@@H]3C[C@@H](c4nnc(C)[nH]4)O[C@@H]3C2)c1	102.4
Fc1cnc(N2CCN(Cc3ccc(-c4cc[nH]n4)o3)CC2)nc1	10.27
CNS(=O)(=O)Cc1ccc(CNC(=O)c2ccccn2)cc1	102.4
COc1ccc(C)cc1CNC(=O)C1=NN(c2ccccc2)C(=O)CN1	14.16
CCc1cnc2c(c1NCc1cccc(OC)c1)c(=O)n(C)c(=O)n2C	-3.77
CCOC(=O)c1ccc(CNC(=O)c2ccc(Cl)cn2)o1	-5.208
CCCOc1ccc(CN)c(OC(F)F)c1	2.024
Cc1ccc(CN2C[C@@H](C(=O)O)[C@H](c3cccnc3)C2)s1	-1.112
COCCNC(=O)Nc1cccc(COCCOC(C)C)c1	-33.02
CC1CCCCN1C(=O)Cn1cc(I)cn1 (stereo unspecified)	11.08
CCc1ccsc1C(=O)N1CCS(=O)(=O)CC1	-3.186
CS(=O)(=O)NC[C@]12COC[C@H]1CN(C(=O)c1ncccn1)C2	4.055
CCn1ncnc1CN1CCc2[nH]cnc2C1CCc1ccccc1 (stereo unspecified)	5.135
COc1ccc2c(c1)CC(NCc1cccc(OCC(N)=O)c1)CC2 (stereo unspecified)	2.98
O=C(NCc1ccccc1CN1CCC(O)CC1)Nc1ccncc1	-8.548

Compound	Percent Effect [%]
Cc1ccc(-c2cnn(CC(=O)NC(C)C)c2)cc1	96.48
COC(=O)c1cccc(CNC(=O)c2cc(C(C)C)n(C)n2)c1	-2.718
COc1c(NS(=O)(=O)c2cc(C)ccc2C)c(C)nn1C	9.711
CCN(CC)C(=O)C1CCCN1C(=O)c1cccc(-n2cnnn2)c1 (stereo unspecified)	98.96
CN1CC(=O)N(c2cnn(C)c2)CC12CCN(Cc1ccccc1)C2.O=C(O)C(F)(F)F.O=C(O)C(F)(F)F (stereo unspecified)	-7.753
CC(C)NC(=O)C1CN(C(=O)N(C)C)CC12CCOCC2 (stereo unspecified)	94.32
CCCN(CC)C(=O)c1cc(Cn2c(C)nc3ccccc32)[nH]n1	146
CS(=O)(=O)c1cccc(C(N)c2ccc(F)c(F)c2)c1.Cl (stereo unspecified)	-2.394
COc1ccc(C(C)N2CCC(NS(C)(=O)=O)CC2)cc1Cl (stereo unspecified)	-1.711
CC(NC(=O)c1cccs1)C(=O)NS(=O)(=O)c1ccc(C#N)cc1 (stereo unspecified)	8.47
Cc1cc(C(=O)NCCN2CCCC(C)C2)nn1C(C)(C)C (stereo unspecified)	95.43
Cc1ccc(Sc2ccc(CN3CCC4(CC3)NCCNC4=O)o2)cc1	-3.78
CC(=O)NCCNC(=O)C1(Oc2cccnc2C)CCNCC1	-9.586
CC(C)c1ncc2c(n1)CN(Cc1nc(-c3cccnc3)no1)CC2	97.53
Cn1cc(S(=O)(=O)N2CCN(S(=O)(=O)c3ccc(Br)s3)CC2)cn1	96.55
CCc1nc(C2CCCN2C(=O)c2ccoc2C)no1 (stereo unspecified)	-2.017
CC(C)c1nnc2n1CCN(C(=O)c1cccc(C(F)(F)F)c1)C2	-7.984
CC1(c2nccs2)CCN(C(=O)CC2CCOCC2)CC1	133.3
CCCS(=O)(=O)N1CCC2(CC1)CC(=O)N(Cc1cc(F)cc(F)c1)C2	128.2
CN1CCCc2cc(-c3cncn3CCNC3CCS(=O)(=O)C3)ccc21.Cl (stereo unspecified)	82.25
CS(=O)(=O)N1CCn2c(C(=O)N3CCOCC3)cnc2C1	-13.12
CSc1ccc(OC(C)C(=O)Nc2cc(C)n[nH]2)cc1 (stereo unspecified)	-10.9
O=C(NCc1nc(C2CCCCC2)no1)C1CC(=O)N(C2CCCC2)C1 (stereo unspecified)	-9.19
CC(C)C(Nc1nc(C(F)(F)F)nc2ccccc12)C(=O)O (stereo unspecified)	2.163
